# Experimental data as given in article PMC7862700, “An all-to-all approach to the identification of sequence-specific readers for epigenetic DNA modifications on cytosine”.
# Tests used:
# Assay in all cases: DAPPL (digital affinity profiling via proximity ligation, sequencing); 10 mM Tris-HCl pH 7.5, 50 mM NaCl, 1 mM DTT, 4% glycerol, room temperature, 30 min; GST-TFs on glutathione beads, 16-mer random dsDNA library, 0.1% formaldehyde crosslink after washing; high values mean tight binding
# Conditions in all cases: protein: recombinant; tags: N-terminal GST; dsDNA, one strand shown
# [1] = target: T1, FLI1 (Homo sapiens, UniProt Q01543 1-452)
# T1 sequence: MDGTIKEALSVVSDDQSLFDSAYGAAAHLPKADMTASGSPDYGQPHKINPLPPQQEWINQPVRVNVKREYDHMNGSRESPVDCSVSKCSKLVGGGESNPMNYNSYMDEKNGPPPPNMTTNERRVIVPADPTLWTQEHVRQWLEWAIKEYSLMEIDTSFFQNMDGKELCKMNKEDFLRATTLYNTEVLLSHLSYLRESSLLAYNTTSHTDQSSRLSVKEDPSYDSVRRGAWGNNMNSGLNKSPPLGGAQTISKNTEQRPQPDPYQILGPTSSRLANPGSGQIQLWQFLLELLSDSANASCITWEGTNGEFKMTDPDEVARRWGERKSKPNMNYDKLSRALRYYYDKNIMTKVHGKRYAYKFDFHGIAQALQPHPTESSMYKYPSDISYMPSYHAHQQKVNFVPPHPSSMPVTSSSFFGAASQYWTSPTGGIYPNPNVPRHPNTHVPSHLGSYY
# How it was run: (§1)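 Human transcription factors were made in yeast as GST fusions, captured on glutathione beads and barcoded with DNA. With a tag-only sample included, the pool was incubated with 200 nmole of a random double-stranded 16-mer DNA library in Tris/NaCl/DTT/glycerol buffer at room temperature for 30 min, then crosslinked with 0.1% formaldehyde after washing, ligated by proximity, amplified and sequenced. For binding signal, each hexamer's read frequency for a factor is divided by its frequency for the tag-only sample.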
# [2] = target: T2, ELK1 (Homo sapiens, UniProt P19419 1-428)
# T2 sequence: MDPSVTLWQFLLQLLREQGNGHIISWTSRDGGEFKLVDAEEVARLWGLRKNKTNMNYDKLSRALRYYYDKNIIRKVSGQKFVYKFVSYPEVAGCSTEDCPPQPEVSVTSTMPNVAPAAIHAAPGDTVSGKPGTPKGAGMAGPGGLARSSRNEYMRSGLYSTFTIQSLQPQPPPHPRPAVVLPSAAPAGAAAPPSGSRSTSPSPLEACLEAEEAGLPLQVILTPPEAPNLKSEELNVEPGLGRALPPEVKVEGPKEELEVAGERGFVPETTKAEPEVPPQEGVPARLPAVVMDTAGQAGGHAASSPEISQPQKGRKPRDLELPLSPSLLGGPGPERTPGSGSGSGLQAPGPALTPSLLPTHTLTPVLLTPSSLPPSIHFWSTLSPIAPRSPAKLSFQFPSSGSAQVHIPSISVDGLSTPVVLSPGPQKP
# How it was run: as §1
# [3] = target: ELF1 (Homo sapiens, UniProt P32519 1-619)
# Sequence of ELF1 (P32519 whole entry): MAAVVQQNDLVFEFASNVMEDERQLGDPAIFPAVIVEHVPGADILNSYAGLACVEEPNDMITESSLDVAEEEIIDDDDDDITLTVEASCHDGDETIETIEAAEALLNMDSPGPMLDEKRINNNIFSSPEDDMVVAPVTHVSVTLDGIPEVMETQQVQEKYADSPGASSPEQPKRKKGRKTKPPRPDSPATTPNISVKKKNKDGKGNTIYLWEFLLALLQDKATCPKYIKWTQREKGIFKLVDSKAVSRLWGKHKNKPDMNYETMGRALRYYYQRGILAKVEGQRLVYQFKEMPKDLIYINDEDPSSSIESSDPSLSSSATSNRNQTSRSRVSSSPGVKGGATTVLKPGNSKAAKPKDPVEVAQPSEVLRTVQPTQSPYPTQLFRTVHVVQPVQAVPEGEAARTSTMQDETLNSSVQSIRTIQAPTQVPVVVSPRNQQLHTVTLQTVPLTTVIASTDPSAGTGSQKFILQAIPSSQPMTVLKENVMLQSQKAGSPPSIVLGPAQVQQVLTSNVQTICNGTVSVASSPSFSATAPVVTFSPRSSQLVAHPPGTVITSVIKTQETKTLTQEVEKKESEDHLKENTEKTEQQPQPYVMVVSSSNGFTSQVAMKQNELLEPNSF
# How it was run: as §1
# [4] = target: T3, EHF (Homo sapiens, UniProt Q9NZC4 1-300)
# T3 sequence: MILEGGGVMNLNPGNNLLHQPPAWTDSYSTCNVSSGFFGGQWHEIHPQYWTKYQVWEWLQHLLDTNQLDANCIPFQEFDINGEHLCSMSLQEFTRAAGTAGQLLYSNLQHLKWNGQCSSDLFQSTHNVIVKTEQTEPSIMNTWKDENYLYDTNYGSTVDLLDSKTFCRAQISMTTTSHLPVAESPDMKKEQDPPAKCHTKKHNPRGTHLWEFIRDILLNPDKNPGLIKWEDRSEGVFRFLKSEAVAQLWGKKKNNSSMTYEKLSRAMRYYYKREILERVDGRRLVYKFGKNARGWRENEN
# How it was run: as §1
# [5] = target: SPIB (Homo sapiens, UniProt Q01892 1-262)
# Sequence of SPIB (Q01892 whole entry): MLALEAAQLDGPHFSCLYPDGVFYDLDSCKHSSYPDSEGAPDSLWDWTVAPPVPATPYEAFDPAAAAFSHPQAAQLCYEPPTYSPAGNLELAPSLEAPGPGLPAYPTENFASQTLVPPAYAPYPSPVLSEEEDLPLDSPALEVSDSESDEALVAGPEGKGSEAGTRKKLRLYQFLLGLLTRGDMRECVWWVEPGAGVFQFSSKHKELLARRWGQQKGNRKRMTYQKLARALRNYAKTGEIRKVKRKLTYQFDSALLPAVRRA
# How it was run: as §1
# [6] = target: T4, ELK3 (Homo sapiens, UniProt P41970 1-407)
# T4 sequence: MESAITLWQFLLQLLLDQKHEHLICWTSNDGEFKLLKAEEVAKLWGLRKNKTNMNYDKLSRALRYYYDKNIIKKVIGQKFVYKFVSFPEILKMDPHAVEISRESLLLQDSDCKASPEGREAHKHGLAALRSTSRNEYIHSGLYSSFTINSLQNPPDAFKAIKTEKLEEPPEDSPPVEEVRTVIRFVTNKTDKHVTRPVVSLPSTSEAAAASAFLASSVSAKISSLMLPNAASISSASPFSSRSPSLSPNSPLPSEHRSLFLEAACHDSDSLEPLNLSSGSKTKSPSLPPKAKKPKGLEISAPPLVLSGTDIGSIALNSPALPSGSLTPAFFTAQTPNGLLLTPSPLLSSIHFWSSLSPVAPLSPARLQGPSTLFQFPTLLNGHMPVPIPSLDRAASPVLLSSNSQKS
# How it was run: as §1
# [7] = target: T5, SPIC (Homo sapiens, UniProt Q8N5J4 1-248)
# T5 sequence: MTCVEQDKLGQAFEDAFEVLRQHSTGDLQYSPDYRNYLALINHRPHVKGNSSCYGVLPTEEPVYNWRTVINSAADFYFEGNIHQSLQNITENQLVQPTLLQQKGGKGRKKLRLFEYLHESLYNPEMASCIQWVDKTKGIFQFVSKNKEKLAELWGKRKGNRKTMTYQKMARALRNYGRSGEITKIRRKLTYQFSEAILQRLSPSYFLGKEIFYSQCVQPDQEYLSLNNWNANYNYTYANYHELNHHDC
# How it was run: as §1
# [8] = target: ELF4 (Homo sapiens, UniProt Q99607 1-663)
# Sequence of ELF4 (Q99607 whole entry): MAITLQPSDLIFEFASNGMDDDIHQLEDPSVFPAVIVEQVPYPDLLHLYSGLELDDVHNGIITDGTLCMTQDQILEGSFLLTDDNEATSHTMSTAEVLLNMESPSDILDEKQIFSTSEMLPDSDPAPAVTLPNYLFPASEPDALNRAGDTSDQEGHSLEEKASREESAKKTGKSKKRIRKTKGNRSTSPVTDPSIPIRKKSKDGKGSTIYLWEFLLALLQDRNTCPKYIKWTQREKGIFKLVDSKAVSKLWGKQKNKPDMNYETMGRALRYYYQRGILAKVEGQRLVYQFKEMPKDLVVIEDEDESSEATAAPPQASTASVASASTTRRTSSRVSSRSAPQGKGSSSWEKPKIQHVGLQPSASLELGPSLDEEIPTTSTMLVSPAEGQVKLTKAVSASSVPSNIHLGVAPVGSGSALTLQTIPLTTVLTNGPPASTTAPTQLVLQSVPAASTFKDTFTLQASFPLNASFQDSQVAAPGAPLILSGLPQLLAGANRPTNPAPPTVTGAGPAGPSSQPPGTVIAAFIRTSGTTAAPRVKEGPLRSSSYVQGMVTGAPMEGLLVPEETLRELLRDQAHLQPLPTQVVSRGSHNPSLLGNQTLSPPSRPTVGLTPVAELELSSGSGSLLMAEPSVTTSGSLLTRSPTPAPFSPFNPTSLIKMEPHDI
# How it was run: as §1
# [9] = target: T6, ELK4 (Homo sapiens, UniProt P28324-2 1-405)
# T6 sequence: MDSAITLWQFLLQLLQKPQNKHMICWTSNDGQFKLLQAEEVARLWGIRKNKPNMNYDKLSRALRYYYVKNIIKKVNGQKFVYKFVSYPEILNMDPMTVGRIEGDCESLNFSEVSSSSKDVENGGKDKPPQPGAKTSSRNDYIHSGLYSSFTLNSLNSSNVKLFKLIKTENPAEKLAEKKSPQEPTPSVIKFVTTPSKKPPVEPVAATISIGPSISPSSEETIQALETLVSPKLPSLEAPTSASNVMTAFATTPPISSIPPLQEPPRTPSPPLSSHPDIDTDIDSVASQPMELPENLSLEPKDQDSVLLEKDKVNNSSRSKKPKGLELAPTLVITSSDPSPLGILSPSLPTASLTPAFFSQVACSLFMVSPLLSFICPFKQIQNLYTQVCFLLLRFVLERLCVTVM
# How it was run: as §1
# [10] = target: ETV1 (Homo sapiens, UniProt P50549 1-477)
# Sequence of ETV1 (P50549 whole entry): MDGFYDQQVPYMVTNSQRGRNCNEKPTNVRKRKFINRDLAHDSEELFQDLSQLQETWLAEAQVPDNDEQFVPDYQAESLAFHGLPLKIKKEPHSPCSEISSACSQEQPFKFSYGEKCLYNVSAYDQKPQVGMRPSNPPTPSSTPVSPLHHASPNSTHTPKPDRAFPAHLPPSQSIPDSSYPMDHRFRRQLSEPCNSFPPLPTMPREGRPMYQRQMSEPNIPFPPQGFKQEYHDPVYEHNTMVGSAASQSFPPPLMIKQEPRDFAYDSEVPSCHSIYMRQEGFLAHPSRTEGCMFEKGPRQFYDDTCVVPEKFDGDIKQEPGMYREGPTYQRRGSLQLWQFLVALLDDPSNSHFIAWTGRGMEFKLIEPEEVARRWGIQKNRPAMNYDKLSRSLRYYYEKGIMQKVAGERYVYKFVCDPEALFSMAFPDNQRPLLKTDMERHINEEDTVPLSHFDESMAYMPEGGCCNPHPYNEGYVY
# How it was run: as §1
# [11] = target: T7, ERF (Homo sapiens, UniProt P50548 1-548)
# T7 sequence: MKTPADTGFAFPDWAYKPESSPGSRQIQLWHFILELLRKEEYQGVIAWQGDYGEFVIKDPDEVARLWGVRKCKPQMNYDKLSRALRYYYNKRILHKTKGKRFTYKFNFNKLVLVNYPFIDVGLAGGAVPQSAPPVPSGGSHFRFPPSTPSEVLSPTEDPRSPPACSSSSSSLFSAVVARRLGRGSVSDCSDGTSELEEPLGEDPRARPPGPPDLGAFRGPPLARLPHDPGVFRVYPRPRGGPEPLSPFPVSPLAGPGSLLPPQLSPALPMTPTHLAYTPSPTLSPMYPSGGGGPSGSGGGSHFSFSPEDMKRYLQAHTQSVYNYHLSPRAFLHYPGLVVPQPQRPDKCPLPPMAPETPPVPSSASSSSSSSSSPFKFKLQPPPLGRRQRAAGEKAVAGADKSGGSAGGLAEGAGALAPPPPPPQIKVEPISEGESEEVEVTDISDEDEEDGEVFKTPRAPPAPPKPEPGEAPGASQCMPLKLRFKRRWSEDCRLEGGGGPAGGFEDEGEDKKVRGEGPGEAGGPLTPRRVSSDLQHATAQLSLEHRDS
# How it was run: as §1
# [12] = target: T8, ETV3L (Homo sapiens, UniProt Q6ZN32 1-361)
# T8 sequence: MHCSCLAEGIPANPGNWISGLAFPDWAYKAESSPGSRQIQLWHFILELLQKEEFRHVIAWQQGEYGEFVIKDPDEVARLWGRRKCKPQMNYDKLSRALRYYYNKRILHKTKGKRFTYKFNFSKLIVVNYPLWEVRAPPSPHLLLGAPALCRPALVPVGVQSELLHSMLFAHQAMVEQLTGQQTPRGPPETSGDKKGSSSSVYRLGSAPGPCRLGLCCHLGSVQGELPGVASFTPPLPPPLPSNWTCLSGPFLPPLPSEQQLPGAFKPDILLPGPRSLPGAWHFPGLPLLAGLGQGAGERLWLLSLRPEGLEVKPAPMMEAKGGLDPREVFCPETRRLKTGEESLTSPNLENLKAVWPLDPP
# How it was run: as §1
# [13] = target: T9, ETS2 (Homo sapiens, UniProt P15036 1-469)
# T9 sequence: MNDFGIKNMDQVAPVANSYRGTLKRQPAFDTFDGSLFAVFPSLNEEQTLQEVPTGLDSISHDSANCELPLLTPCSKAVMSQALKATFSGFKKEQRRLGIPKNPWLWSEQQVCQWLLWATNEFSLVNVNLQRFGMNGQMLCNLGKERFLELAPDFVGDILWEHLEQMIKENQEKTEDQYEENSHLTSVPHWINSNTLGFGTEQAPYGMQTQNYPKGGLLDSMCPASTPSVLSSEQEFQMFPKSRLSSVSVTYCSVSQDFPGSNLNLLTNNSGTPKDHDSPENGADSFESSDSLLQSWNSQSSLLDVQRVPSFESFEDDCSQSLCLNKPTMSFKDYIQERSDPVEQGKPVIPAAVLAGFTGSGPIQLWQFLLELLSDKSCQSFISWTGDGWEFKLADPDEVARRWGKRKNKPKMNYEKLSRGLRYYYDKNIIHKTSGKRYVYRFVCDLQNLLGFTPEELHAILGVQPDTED
# How it was run: as §1
# [14] = target: ETV6 (Homo sapiens, UniProt P41212 1-452)
# Sequence of ETV6 (P41212 whole entry): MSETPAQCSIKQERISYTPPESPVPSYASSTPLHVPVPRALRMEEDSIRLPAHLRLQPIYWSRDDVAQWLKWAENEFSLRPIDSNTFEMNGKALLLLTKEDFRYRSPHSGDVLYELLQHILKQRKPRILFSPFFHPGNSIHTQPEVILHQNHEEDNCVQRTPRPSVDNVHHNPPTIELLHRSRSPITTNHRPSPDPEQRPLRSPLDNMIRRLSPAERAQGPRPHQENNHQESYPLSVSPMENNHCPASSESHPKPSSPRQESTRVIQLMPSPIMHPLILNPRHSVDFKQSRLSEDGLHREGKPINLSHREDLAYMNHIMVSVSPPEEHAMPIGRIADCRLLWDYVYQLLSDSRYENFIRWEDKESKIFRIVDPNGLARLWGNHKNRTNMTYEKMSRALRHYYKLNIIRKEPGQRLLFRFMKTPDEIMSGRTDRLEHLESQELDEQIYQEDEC
# How it was run: as §1
sequence,measurement,setting,value
TGGTTG,binding signal,[1],"1.04 fold enrichment (6-mer frequency, TF over GST control)"
same,binding signal,[2],"1.02 fold enrichment (6-mer frequency, TF over GST control)"
same,binding signal,[3],"1.02 fold enrichment (6-mer frequency, TF over GST control)"
same,binding signal,[4],"1.02 fold enrichment (6-mer frequency, TF over GST control)"
same,binding signal,[5],"1.08 fold enrichment (6-mer frequency, TF over GST control)"
same,binding signal,[6],"1.03 fold enrichment (6-mer frequency, TF over GST control)"
same,binding signal,[7],"1.08 fold enrichment (6-mer frequency, TF over GST control)"
same,binding signal,[8],"1.03 fold enrichment (6-mer frequency, TF over GST control)"
same,binding signal,[9],"1.09 fold enrichment (6-mer frequency, TF over GST control)"
same,binding signal,[10],"1.05 fold enrichment (6-mer frequency, TF over GST control)"
same,binding signal,[11],"1.1 fold enrichment (6-mer frequency, TF over GST control)"
same,binding signal,[12],"1.03 fold enrichment (6-mer frequency, TF over GST control)"
same,binding signal,[13],"1.08 fold enrichment (6-mer frequency, TF over GST control)"
same,binding signal,[14],"1 fold enrichment (6-mer frequency, TF over GST control)"
